From PubChem
Shown are actives, neighbours in structure and some others; about 8% of the full set was active somewhere.
LASV entry inh = Lassa virus entry inhibition | Lassa virus pseudotype entry inhibition, cell reporter | Potency, µM (series often up to 37.9 µM), for inactives: at the highest dose activity change, negative = inhibition, actives largely listed as inhibitors | 1.2% of 300,000 active; calls by dose curve; tested in HEK293 cells; further: potency means the concentration at half of the fitted maximal effect; on the % scale 0 is the no-effect control and ±100 the full control effect; nearly all actives have a fitted effect of over 50% in size
MARV entry inh = inhibitors of Marburg virus binding or cell entry | AID 540276 | Marburg virus pseudotyped entry inhibition, cell reporter | Potency, µM (top dose mostly 37.8 µM), for inactives: top-dose activity change, negative = inhibition, hits mostly inhibitors | 1.8% of 300,000 active; calls by dose curve; tested in HEK293 cells; further: potency means the concentration at half of the fitted maximal effect; on the % scale 0 is the no-effect control and ±100 the full control effect
FMDV antiviral = blocks foot and mouth disease virus; Potency, µM (series often up to 57.9 µM), inactives show at the top dose activity change, negative = inhibition, actives largely listed as inhibitors; 1.2% of 410,000 active; FMDV antiviral cell-based qHTS; AID 1159524; calls by dose curve; tested in HEK293T cells; further: read-out not given here; potency means the concentration at half of the fitted maximal effect; on the % scale 0 is the no-effect control and ±100 the full control effect; nearly all actives have a fitted effect of over 45% in size
HCV inh = inhibitors of hepatitis C virus infection. Huh7.5.1 HCVcc-Cre infection, luciferase reporter, 44 h. Potency, µM (highest dose often 41.8 µM), without a hit: at the highest dose activity change, negative = inhibition, hits mostly inhibitors. 3.4% of 340,000 active. AID 651820; active means well fitted inhibition curve with a large enough effect; inconclusive means small, poorly fitted or top-dose-only effect, or another doubt; inactive means no such curve, though single readings can be large or run the other way; further: potency means the concentration at half of the fitted maximal effect; on the % scale 0 is the no-effect control and ±100 the full control effect
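1,000 cells/well; 4 h culture; + compound; + HCVcc-Cre (~0.5 moi); 44 h; luciferase substrate, RT 15 min; read 15 sec.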
HCMV inh = human cytomegalovirus inhibition; 4.5% of 410,000 active; activity change, negative = inhibition, % at 57.5 µM; HFF cells, HCMV-luciferase reporter, 72 h; hits give low values; in the data active means activity change below about -60%; inconclusive means no clear call, values can overlap the other calls; inactive means above about -39%; further: on the % scale 0 is the no-effect control and ±100 the full control effect
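Two compound doses tested in HFFs infected with HCMV-luciferase, MOI 1 PFU/cell, 72 h at 37C. Lysate luminescence read with OneGlo; data normalized against buffer-only and 10uM Salinomycin inhibitor controls.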
SARS PLP yeast = blocks SARS-CoV papain-like protease in a yeast assay | S. cerevisiae expressing SARS-CoV PLpro, growth rescue | Potency, µM (doses to about 32.9 µM), for inactives: at the top dose activity, positive = growth rescue, usual class: activators | 0.19% of 330,000 active | AID 485353; calls by dose curve; further: potency means the concentration at half of the fitted maximal effect; 0% is about no effect; nearly all actives have a fitted effect of over 55% in size
The depositor's hits bear a star; [ ] = remark or other dose.

For CCc1ccc(S(=O)(=O)/N=C2\C=C(Nc3cccc(C(=O)O)c3)C(=O)c3ccccc32)cc1 the results were LASV entry inh inconclusive, MARV entry inh 3%[46.1 µM], FMDV antiviral inconclusive, HCV inh inconclusive, HCMV inh 12 and SARS PLP yeast -2%.
For C=CCOc1ccc(Br)cc1/C=C1/SC(=Nc2ccc(C(=O)O)cc2)NC1=O the results were FMDV antiviral 2%, HCV inh 7%, HCMV inh -15 and SARS PLP yeast 2%.
`CC1=C(C(=O)N(C)C)CC(CC(=O)NCc2cccc3ccccc23)C(=O)N1Cc1ccc(F)cc1` (stereo unspecified) gave FMDV antiviral -13% and HCMV inh 7.
Nc1nc2ccccc2n1C(=O)c1ccccc1 was read as FMDV antiviral -46%, HCV inh -11%, HCMV inh -19 and SARS PLP yeast -2%.
Screening O=C(Nc1cnn(Cc2ccc(Cl)cc2)c1)c1ccc([N+](=O)[O-])cc1 returned LASV entry inh inconclusive, MARV entry inh 11µM*, FMDV antiviral inconclusive, HCV inh -3%, HCMV inh -39 and SARS PLP yeast 2%.
CCOC(=O)c1c(NC(=O)C2CCCCC2)sc2c1CCN(C(C)C)C2 was read as FMDV antiviral 0%, HCV inh 7.9µM*, HCMV inh 8 and SARS PLP yeast -6%.
`CNc1snc(C)c1C(=O)OC(C)C(=O)c1ccc(F)cc1` (stereo unspecified) gave FMDV antiviral inconclusive, HCV inh 11µM*, HCMV inh -79* and SARS PLP yeast -3%.
`Nc1ccc(O)c(-c2nc3ccccc3s2)c1` gave LASV entry inh inconclusive, MARV entry inh 23%, FMDV antiviral 35%, HCV inh 13%, HCMV inh 97 and SARS PLP yeast -5%.
`Oc1cc(-c2nc3ccccc3s2)cc2c1OCCN(Cc1cccn1-c1nccs1)C2` gave FMDV antiviral 23%.
For CC[C@H](C)[C@@H]1NC(=O)[C@H]([C@@H](C)CC)NC(=O)[C@@H](CC(C)C)NC(=O)[C@H](Cc2ccccc2)NC(=O)[C@H](Cc2ccccc2)NC(=O)[C@@H]2CCCN2C(=O)[C@@H]2CCCN2C(=O)[C@H](C(C)C)NC(=O)[C@H](CC(C)C)NC1=O the results were FMDV antiviral -10%, HCV inh -25%, HCMV inh -80* and SARS PLP yeast -4%.
COc1ccccc1C1=NOC(Cn2c(NCCCO)nc3c2c(=O)n(C)c(=O)n3C)C1 (stereo unspecified) was read as LASV entry inh inconclusive, MARV entry inh 0%, FMDV antiviral -25%, HCV inh 19%, HCMV inh 33 and SARS PLP yeast 0%.
CCN(C(=O)COC(=O)c1cc(-c2cccs2)nc2ccccc12)C1CCS(=O)(=O)C1 (stereo unspecified) was read as LASV entry inh 16%[46.1 µM], MARV entry inh 1%[46.1 µM], FMDV antiviral 0%, HCV inh 11µM*, HCMV inh 3 and SARS PLP yeast 1%.
For CCCCN(C)CC(O)Cn1cc(/C=C/C(=O)c2cccs2)c2ccccc21 (stereo unspecified) the results were LASV entry inh inconclusive, MARV entry inh inconclusive, FMDV antiviral 0%, HCV inh inconclusive and SARS PLP yeast -3%.
For Cc1cc(C)cc(N2CC(O)=C(c3nc4ccccc4c(=O)[nH]3)C2=N)c1 the results were LASV entry inh -17%, MARV entry inh inconclusive, FMDV antiviral 5%, HCV inh 22µM*, HCMV inh -10 and SARS PLP yeast -1%.
`O=c1cc(N=Nc2ccc(Cl)cc2)[nH]c(=O)[nH]1` gave LASV entry inh inconclusive, MARV entry inh 5%[46.1 µM], FMDV antiviral 25µM*, HCV inh inconclusive, HCMV inh -100* and SARS PLP yeast -8%.
Screening CC(=O)Oc1cc2cccc(OC(C)=O)c(=O)c2c(OC(C)=O)c1OC(C)=O returned FMDV antiviral inconclusive, HCV inh 2% and SARS PLP yeast 8.9µM*.
Screening Cc1ccc(OCc2cc(=O)n3cc(C)sc3n2)c(NC(=O)c2ccco2)c1 returned LASV entry inh -1%[46.1 µM], FMDV antiviral -19% and HCMV inh -10.
O=C(Nc1ccc2c(c1)OCCO2)c1cc(-c2ccccn2)nc2ccc(Br)cc12 was read as LASV entry inh 10%, MARV entry inh 16%[46.1 µM], FMDV antiviral -19%, HCV inh -29%, HCMV inh -94* and SARS PLP yeast 0%.
CCOc1ccc2nc3c(cc2c1)CN(CCOC)C(=NCCOC)S3 was read as LASV entry inh inconclusive, MARV entry inh inconclusive, FMDV antiviral -9%, HCV inh -18%, HCMV inh -61* and SARS PLP yeast -6%.
Screening NNc1nc(-c2ccccc2)cc(-c2ccccc2O)n1 returned LASV entry inh -17%, MARV entry inh inconclusive, FMDV antiviral 15%, HCV inh inconclusive, HCMV inh 13 and SARS PLP yeast 4%.
CC(N)COC(=O)C(CCCCN)NC(=O)Cc1c(-c2ccc3ccccc3c2)[nH]c2c1ccc1ccccc12 (stereo unspecified) was read as FMDV antiviral -22%.
Screening Cc1ncc2c(c1CNC(=O)c1ccc3c(c1)OCO3)CCN(C(=O)c1csc3c1CCCC3)C2 returned FMDV antiviral 1%.
Screening O=C(Nc1ccn(-c2ccccc2)n1)c1ccc(Cl)cc1 returned LASV entry inh -4%, MARV entry inh inconclusive, FMDV antiviral -18%, HCV inh 7.1µM*, HCMV inh -34 and SARS PLP yeast -37%.
`Cc1ccc(S(=O)(=O)N2CCN(c3nc(CN4CCCC4)nc4sc(C)c(C)c34)CC2)cc1` gave FMDV antiviral -22%, HCV inh inconclusive, HCMV inh 0 and SARS PLP yeast -2%.
Screening O=C(N/N=C/c1ccco1)C1CC1 returned LASV entry inh 19%, MARV entry inh 14%, FMDV antiviral -16%, HCV inh -3%, HCMV inh -23 and SARS PLP yeast -1%.
`COc1ccc(C(=O)Nc2ccccc2C(=O)N2CCCCCC2)cc1` gave LASV entry inh 2%, MARV entry inh -8%, FMDV antiviral -6%, HCV inh 19%, HCMV inh inconclusive and SARS PLP yeast -1%.
Screening Cc1oc(-c2ccc(Cl)cc2)nc1CN1CCC(C(=O)N2CCc3ccccc3C2)CC1 returned MARV entry inh 3%, FMDV antiviral 22µM*, HCV inh -18% and SARS PLP yeast 1%.
For Cn1nnnc1Sc1ncnc2scc(-c3cccc4ccccc34)c12 the results were FMDV antiviral inconclusive, HCMV inh inconclusive and SARS PLP yeast 2%.
For CC1CC(C)CN(CCCNC(=O)c2cc3c(s2)-c2ccccc2OC3)C1 (stereo unspecified) the results were FMDV antiviral -10%, HCV inh 8.9µM*, HCMV inh inconclusive and SARS PLP yeast 9%.
`COCC(C)NC(=O)c1cnn2c(C(F)F)cc(-c3ccccc3)nc12` (stereo unspecified) gave LASV entry inh 2%[46.1 µM], MARV entry inh -3%[46.1 µM], FMDV antiviral 0% and HCMV inh inconclusive.
`C=CCN1CC[C@]23c4c5ccc(O)c4O[C@@H]2/C(=N/N=C2\CC[C@@]4(O)C6Cc7ccc(O)c8c7[C@@]4(CCN6CC=C)[C@@H]2O8)CC[C@@]3(O)C1C5` gave LASV entry inh 16µM* and MARV entry inh 4.5µM*.
